# Laboratory results from PubChem BioAssay.
# The source made the active and inactive calls.
# Experiments:
# [1] = optical density shifts of acrAB sulA E. coli – strain DRC41, OD650, 48 h, E. coli filamentation inducer project, primary screen (AID 1152); conditions: higher = more signal, called active from +8 up or from −8 down;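 further: E. coli MC1000 strain DRC41 lacking acrAB efflux pump and sulA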
# [2] = probe aLefty1 binding on compound microarray – biochemical, small-molecule microarray, 635/667 nm fluorescence, primary screen (AID 1153); conditions: higher = more signal;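 further: score merges spot fluorescence with signal-to-noise ratio from the scanned slide images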
# [3] = plasmodial surface anion channel blockers, osmotic lysis – cell-based, P. falciparum Indochina, OD700, 1 h, primary screen (AID 1154); conditions: P. falciparum Indochina infected RBC osmotic lysis, higher = more signal, called active from +8 up or from −8 down
# [4] = plasmodial surface anion channel blockers, osmotic lysis – cell-based, P. falciparum Indochina, OD700, 2 h, primary screen (AID 1155);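 further: lysis reports solute entry through the parasite surface anion channel PSAC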; conditions: P. falciparum Indochina infected erythrocytes, higher = more signal, called active from +8 up or from −8 down
# [5] = changes in parasitized red cell lysis, either direction – P. falciparum Indochina, OD700, 3 h, PSAC antagonist project, primary screen (AID 1156); conditions: P. falciparum-infected erythrocytes, osmotic lysis, higher = more signal, called active from +8 up or from −8 down
# [6] = plasmodial surface anion channel blockers, osmotic lysis – cell-based, P. falciparum Indochina, OD700, 18 h, primary screen (AID 1157); conditions: P. falciparum Indochina infected erythrocytes, osmotic lysis OD700, 18 h; higher = more signal, called active from +8 up or from −8 down
# [7] = S6 kinase pathway phospho-S6 level changes – cell-based, A549, cytoblot, luminescence, serum-stimulated, primary screen (AID 1158); conditions: 5 h, higher = more signal;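 further: serum-stimulated A549 lung adenocarcinoma cells; signal is phosphorylated S6 detected by cytoblot immunostaining with HRP secondary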
# [8] = biological target: NADPH oxidase 2 (Homo sapiens) (UniProt P04839); assay: compounds shifting NOX2 Amplex Red fluorescence – cell-based, HEK293-NOX2, PMA-stimulated, NOX inhibitor project, primary screen (AID 1159); conditions: 45 min, higher = more signal, called active from +8 up or from −8 down; further: test concentration not given here
# [9] = biological target: NADPH oxidase 4 (Homo sapiens) (UniProt Q9NPH5); assay: compounds shifting NOX4 Amplex Red fluorescence – cell-based, HEK293-NOX4, tetracycline-induced, NOX inhibitor project, primary screen (AID 1160); conditions: HEK293-NOX4, Amplex Red H2O2 fluorescence, 45 min; higher = more signal, called active from +8 up or from −8 down
# [10] = biological target: NADPH oxidase 5 (Homo sapiens) (UniProt Q96PH1); assay: compounds shifting NOX5 Amplex Red fluorescence – cell-based, HEK293-NOX5, NOX inhibitor project, primary screen (AID 1161); conditions: HEK293-NOX5, ionomycin, 45 min, higher = more signal
# Chain of NADPH oxidase 5 (Homo sapiens) (Q96PH1 whole entry, looked up): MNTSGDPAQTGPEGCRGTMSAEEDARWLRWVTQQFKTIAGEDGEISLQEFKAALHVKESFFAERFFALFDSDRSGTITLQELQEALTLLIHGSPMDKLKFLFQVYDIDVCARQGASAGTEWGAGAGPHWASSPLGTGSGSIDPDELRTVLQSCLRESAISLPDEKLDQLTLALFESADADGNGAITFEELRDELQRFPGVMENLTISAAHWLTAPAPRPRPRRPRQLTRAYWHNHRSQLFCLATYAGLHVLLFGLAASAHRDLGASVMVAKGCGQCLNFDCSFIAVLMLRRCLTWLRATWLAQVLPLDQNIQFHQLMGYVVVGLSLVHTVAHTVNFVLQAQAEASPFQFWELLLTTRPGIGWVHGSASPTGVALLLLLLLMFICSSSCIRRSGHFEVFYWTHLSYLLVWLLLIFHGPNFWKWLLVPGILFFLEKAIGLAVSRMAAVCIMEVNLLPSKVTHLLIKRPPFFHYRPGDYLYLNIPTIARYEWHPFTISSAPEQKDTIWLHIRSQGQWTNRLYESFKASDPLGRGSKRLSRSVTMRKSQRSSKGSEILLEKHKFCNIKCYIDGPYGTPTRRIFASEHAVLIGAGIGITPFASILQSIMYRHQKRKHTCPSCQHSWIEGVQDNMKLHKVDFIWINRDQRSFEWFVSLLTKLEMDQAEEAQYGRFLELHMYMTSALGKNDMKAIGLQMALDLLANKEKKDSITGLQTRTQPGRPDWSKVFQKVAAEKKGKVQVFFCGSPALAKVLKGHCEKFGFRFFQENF
# Chain of NADPH oxidase 2 (Homo sapiens) (P04839 whole entry, looked up): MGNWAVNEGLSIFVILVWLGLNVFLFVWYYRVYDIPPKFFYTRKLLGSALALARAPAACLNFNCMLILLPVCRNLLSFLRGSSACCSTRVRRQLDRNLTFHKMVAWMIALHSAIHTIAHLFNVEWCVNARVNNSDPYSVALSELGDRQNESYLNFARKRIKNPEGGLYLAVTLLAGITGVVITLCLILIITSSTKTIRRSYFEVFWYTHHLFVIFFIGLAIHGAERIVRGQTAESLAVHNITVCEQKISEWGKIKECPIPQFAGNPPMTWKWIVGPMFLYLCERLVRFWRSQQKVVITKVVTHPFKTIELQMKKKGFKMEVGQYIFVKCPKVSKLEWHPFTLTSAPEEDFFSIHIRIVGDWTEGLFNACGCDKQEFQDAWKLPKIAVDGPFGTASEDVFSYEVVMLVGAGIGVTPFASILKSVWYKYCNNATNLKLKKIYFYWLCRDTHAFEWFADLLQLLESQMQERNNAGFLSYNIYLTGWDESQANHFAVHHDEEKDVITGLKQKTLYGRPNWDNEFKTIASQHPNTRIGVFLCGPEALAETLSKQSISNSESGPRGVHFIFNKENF
# Chain of NADPH oxidase 4 (Homo sapiens) (Q9NPH5 whole entry, looked up): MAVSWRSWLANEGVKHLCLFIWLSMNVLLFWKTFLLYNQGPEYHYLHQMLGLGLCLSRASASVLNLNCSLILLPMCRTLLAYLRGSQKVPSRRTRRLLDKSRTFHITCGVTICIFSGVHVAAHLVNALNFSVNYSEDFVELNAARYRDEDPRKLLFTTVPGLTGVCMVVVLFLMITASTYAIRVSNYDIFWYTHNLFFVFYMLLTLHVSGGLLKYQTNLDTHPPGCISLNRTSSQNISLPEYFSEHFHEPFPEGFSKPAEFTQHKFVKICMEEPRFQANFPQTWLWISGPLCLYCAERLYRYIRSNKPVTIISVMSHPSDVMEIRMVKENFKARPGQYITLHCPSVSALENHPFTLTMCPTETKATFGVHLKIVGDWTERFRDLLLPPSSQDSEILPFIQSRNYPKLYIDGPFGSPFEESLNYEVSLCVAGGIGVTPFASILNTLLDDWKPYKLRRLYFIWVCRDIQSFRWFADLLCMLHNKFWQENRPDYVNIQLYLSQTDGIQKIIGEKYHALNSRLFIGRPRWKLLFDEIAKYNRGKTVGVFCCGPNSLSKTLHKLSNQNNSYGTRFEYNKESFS
SMILES,z-score [1],composite z-score [2],z-score [3],z-score [4],z-score [5],z-score [6],z-score [7],z-score [8],z-score [9],z-score [10]
CC(C)N1CC=CC23O[C@@H]4C=CCCOC(=O)C4[C@H]2C(=O)N(CCCO)[C@@H]3C1=O (stereo not given in full),2.91 (inactive),0.0656,-0.0633 (inactive),-0.706 (inactive),1.3 (inactive),-0.646 (inactive),0.842,-1.67 (inactive),-2.17 (inactive),-2.78
O=C1[C@H]2C=C(I)[C@H](C[C@@H]2OCCOCCO)[C@@]12CO2,-0.878 (inactive),-0.371,-0.0899 (inactive),-0.122 (inactive),-0.321 (inactive),-0.235 (inactive),0.0332,0.578 (inactive),0.373 (inactive),-0.151
COc1ccc(CCNC(=O)[C@@]2(Sc3ccc(C)cc3)CC(=O)N(Cc3ccccc3C(F)(F)F)[C@@H]2c2ccc(CO)cc2I)cc1,0.729 (inactive),0.0701,7.89 (inactive),1.43 (inactive),0.932 (inactive),0.844 (inactive),-0.513,0.933 (inactive),-2.09 (inactive),0.713
COC(=O)[C@@]1(Cc2ccc(OC)cc2)[C@H]2c3cc(C(=O)N4CCCC4)n(CCO)c3C[C@H]2CN1C(=O)c1ccccc1,-1.72 (inactive),0.399,2.85 (inactive),0.766 (inactive),1.66 (inactive),0.815 (inactive),0.604,-0.0722 (inactive),-2.96 (inactive),-4.86
CC(C)[Si](C#C[Si](C(C)C)(C(C)C)C(C)C)(O[C@H](c1ccccc1)c1cn(Cc2ccccc2)nn1)C(C)C,1.25 (inactive),0.0997,0.62 (inactive),0.267 (inactive),-0.351 (inactive),0.136 (inactive),-0.25,-0.734 (inactive),-1.17 (inactive),-0.932
COc1ccc([Si](C)(C)[C@@H]2[C@@H](CCO)O[C@]3(C(=O)N(Cc4ccccc4)c4ccc(N5C(=O)c6cccc7cccc5c67)cc43)[C@H]2C)cc1,0.487 (inactive),-0.0111,2.72 (inactive),2.2 (inactive),0.504 (inactive),1.16 (inactive),-0.0126,0.326 (inactive),0.1 (inactive),2.32
CC(C)C(CO)N1C(=O)[C@@H]2C3C(=O)OCCC/C=C\[C@H]3OC23C=CCN(Cn2nnc4ccccc42)C(=O)[C@@H]13 (stereo not given in full),0.302 (inactive),-0.147,0.897 (inactive),-0.364 (inactive),-0.443 (inactive),0.234 (inactive),1.36,1.23 (inactive),0.806 (inactive),1.51
CC(C)[Si]1(C(C)C)OCc2cc(C3CC3)nc(-c3ccc(Oc4ccccc4)cc3)c21,-0.367 (inactive),-0.284,2.58 (inactive),1.8 (inactive),0.508 (inactive),1.29 (inactive),-0.389,1.11 (inactive),0.344 (inactive),0.322
NCCCCCNC(=O)[C@@H]1C[C@@H]2C(=O)N[C@@H](CCCCN)C(=O)N2[C@@H]1c1ccc(O)cc1,-0.175 (inactive),0.739,3.95 (inactive),1.74 (inactive),-2.34 (inactive),0.937 (inactive),-0.912,1.5 (inactive),1.85 (inactive),1.48
CC(C)N1C(=O)C[C@@](C(=O)O)(c2ccc([N+](=O)[O-])cc2)[C@H]1c1ccc(CO)cc1,1.47 (inactive),0.188,3.45 (inactive),0.654 (inactive),0.415 (inactive),0.159 (inactive),0.126,-2.39 (inactive),0.251 (inactive),1.02
CCCCC(O)C1C=CC2C(=O)N(C)C(=O)C2N1N(c1ccccc1)c1ccccc1 (stereo not given),-2.15 (inactive),0.475,3.81 (inactive),1 (inactive),1.3 (inactive),0.951 (inactive),-1.05,-0.334 (inactive),-1.98 (inactive),-0.376
[N-]=[N+]=Nc1ccccc1C[C@]1(C(=O)O)COC(c2ccc(OCCCO)cc2)=N1,-0.541 (inactive),0.199,23.9 (active),8.27 (active),4.11 (inactive),0.935 (inactive),-0.103,-2.44 (inactive),-0.992 (inactive),-2.7
C=CC[C@H](OC(=O)Nc1ccc(SC)cc1)c1ccc(O)c2ccccc12,-1.2 (inactive),0.27,29.5 (active),16.8 (active),2.22 (inactive),1.63 (inactive),0.76,-5.83 (inactive),-1.41 (inactive),-0.0589
C=CCNC(=O)[C@@H]1[C@H]2C(=O)O[C@H](c3ccccc3)[C@H](c3ccccc3)N2[C@H](c2ccccc2OCCO)[C@@]12C(=O)N(C(=O)OCCOC)c1ccc(C#CC3(O)CCCCCC3)cc12,0.592 (inactive),0.038,1.95 (inactive),2.02 (inactive),0.167 (inactive),0.996 (inactive),0.152,1.09 (inactive),0.906 (inactive),0.337
[N-]=[N+]=Nc1ccccc1[C@@H]1OC(c2ccc(OCCCO)cc2)=N[C@]1(Cc1ccccc1)C(=O)N1CCCCC1,0.227 (inactive),0.282,32.6 (active),32.7 (active),3.01 (inactive),4 (inactive),0.328,-1.43 (inactive),-0.743 (inactive),-1.77
CCCCCN1CC=CC23O[C@@H]4C=CCCOC(=O)C4[C@H]2C(=O)N(CCCCCCO)[C@@H]3C1=O (stereo not given in full),0.457 (inactive),-0.324,1.07 (inactive),0.705 (inactive),1.01 (inactive),0.407 (inactive),1.59,1.27 (inactive),-0.0418 (inactive),2.08
CO[C@H]1O[C@H](CO)[C@@H](OC(=O)Nc2ccc3c(c2)OCO3)[C@H](OC(=O)Nc2ccc3c(c2)OCO3)[C@@H]1OC(=O)Nc1ccc2c(c1)OCO2,-0.53 (inactive),0.26,11 (active),1.62 (inactive),1.55 (inactive),0.742 (inactive),-0.563,-1.32 (inactive),-1.19 (inactive),-1.57
O=C(C1N=C(c2ccc(OCCCO)cc2)N(c2ccccc2)O1)N1CCCCC1 (stereo not given),0.666 (inactive),0.0338,13.2 (active),1.66 (inactive),0.374 (inactive),0.423 (inactive),-0.0704,1.12 (inactive),0.209 (inactive),-0.404
CCCNC(=O)[C@@H]1c2ccccc2C(=O)N(Cc2ccc(OC(F)(F)F)cc2)[C@H]1c1ccc(CO)cc1,0.52 (inactive),-0.0099,1.23 (inactive),-0.146 (inactive),1.03 (inactive),-0.406 (inactive),0.289,-0.62 (inactive),0.184 (inactive),1.75
Cc1ccc(C(C)CC(O)C2C=CC3C(=O)N(c4ccccc4)C(=O)C3N2Nc2ccccc2)o1 (stereo not given),-1.13 (inactive),0.738,4.07 (inactive),1 (inactive),-0.0498 (inactive),-0.374 (inactive),2.07,-3.07 (inactive),-5.71 (inactive),-4.91
[N-]=[N+]=Nc1ccccc1C[C@@]1(C(=O)NCCN2CCOCC2)N=C(c2ccc(OCCCO)cc2)O[C@@H]1c1ccccc1N=[N+]=[N-],-0.374 (inactive),0.632,30.8 (active),30.8 (active),2.72 (inactive),2.78 (inactive),-0.26,-2.91 (inactive),-0.157 (inactive),-1.6
C=CC[C@@H](OC(=O)Nc1ccc(OC)cc1)c1ccc(O)c(F)c1,0.111 (inactive),0.109,2.93 (inactive),-0.0384 (inactive),-1.12 (inactive),-0.113 (inactive),-0.386,-6 (inactive),-2.91 (inactive),-3.48
CC(CO)N1C(=O)[C@@H]2[C@H]3C(=O)OCC=C[C@H]3OC23C=CCN(Cn2nnc4ccccc42)C(=O)[C@@H]13 (stereo not given in full),-0.597 (inactive),-0.147,0.638 (inactive),0.359 (inactive),0.029 (inactive),0.0866 (inactive),-0.0773,0.698 (inactive),0.672 (inactive),1.78
C=CCC(OC(C)=O)[C@@H]1[C@@H](N(Cc2ccc(-c3ccccc3)cc2)C(=O)c2ccc(-c3ccccc3)cc2)c2cc(OCCCO)ccc2N1C(=O)c1ccc2ccccc2c1 (stereo not given in full),-0.75 (inactive),0.445,0.225 (inactive),-0.135 (inactive),-0.503 (inactive),-0.0602 (inactive),0.6,0.707 (inactive),0.987 (inactive),0.99
COC(=O)c1c(CC[C@@H](CO)NC(=O)N2CCC[C@H]2Cn2cc(C3(O)CCCCC3)nn2)oc(C(C)=O)c1C(=O)OC,-0.955 (inactive),-0.101,1.35 (inactive),0.092 (inactive),1.14 (inactive),0.163 (inactive),-0.0302,-0.645 (inactive),-0.981 (inactive),-1.37
CCN(CC)c1ccc(N2CC=CC34O[C@@H]5/C=C\CCCOC(=O)C5[C@H]3C(=O)N(C(C)CO)[C@@H]4C2=O)cc1 (stereo not given in full),1.56 (inactive),-0.0814,0.733 (inactive),-0.264 (inactive),1.33 (inactive),-0.306 (inactive),0.0073,0.275 (inactive),-0.0723 (inactive),0.83
